Screening data as filed in PubChem BioAssay.
In the library only some 7% were active in any assay of this set; here they are far more common.
IL-1B inflam inh: blocks inflammasome-driven IL-1 beta release | actives 4.7% (n = 360,000) | THP-1 LPS/ATP IL-1B secretion, AlphaLISA, 16 h; hits give low values | activity change, % at 57.5 µM | AID 743279; in the data active = activity change below about -50%; inconclusive = mostly about -30% to -49%
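THP-1 cells pretreated 1 hr with compounds (up to 57.5 uM final), then stimulated with LPS (250 ng/mL final) plus ATP (1.25 mM final); secreted IL-1B measured by AlphaLISA after 16 hr, decreased signal indicating inhibition.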
S2 tox: reduces viability in counter-screen for ATXN expression inhibitors; S2 cells (HEK-293 line with an ATXN2-luciferase reporter) viability, CellTiter-Fluor protease fluorescence, 24 h; Potency, µM (series often up to 56.7 µM), usual class: cytotoxic; actives 0.49% (n = 400,000); AID 651635; note: nearly all actives have a fitted effect of over 40% in size
ATXN2 expr inh: ATXN2 expression inhibition | actives 0.72% (n = 360,000) | Potency, µM (series often up to 57 µM), hits mostly inhibitors | HEK-293 ATXN2-luciferase reporter, luminescence, 24 h; note: nearly all actives have a fitted effect of over 55% in size
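ATXN2-luciferase reporter cells (luciferase flanked by upstream and downstream ATXN2 gene portions) were treated 24 h at 37 °C with compounds at up to 57 uM. SteadyGlo luminescence gave expression; GF-AFC fluorescence gave viability.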
D3 antag: antagonists of human D3 dopamine receptor. D3R cells, DiscoveRx beta-arrestin luminescence, antagonist mode; hits give low values. actives 2.5% (n = 360,000). max response, negative = inhibition, %; in the data active = max response below about -50%; inconclusive = no clear call, values can overlap the other calls
Target sequence (P35462 whole entry, looked up): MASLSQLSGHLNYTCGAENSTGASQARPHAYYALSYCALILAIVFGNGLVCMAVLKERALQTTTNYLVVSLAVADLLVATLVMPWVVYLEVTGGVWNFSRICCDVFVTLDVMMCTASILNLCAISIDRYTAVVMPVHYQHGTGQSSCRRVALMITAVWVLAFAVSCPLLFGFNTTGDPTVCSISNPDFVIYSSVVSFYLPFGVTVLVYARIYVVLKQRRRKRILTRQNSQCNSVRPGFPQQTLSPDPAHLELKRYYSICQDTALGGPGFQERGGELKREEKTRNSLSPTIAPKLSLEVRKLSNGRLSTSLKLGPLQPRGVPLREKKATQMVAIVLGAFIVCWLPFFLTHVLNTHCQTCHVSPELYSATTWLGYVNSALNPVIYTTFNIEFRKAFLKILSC
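Cells expressing the human receptor were seeded at 1500 cells/well, incubated overnight at 37 degrees C in 5% CO2, then exposed to library compounds with dopamine controls for 90 minutes at 37 degrees C before luminescent detection.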
DRD3 agonist: agonists of human D3 dopamine receptor | AID 652048 | max activation, % | D3R DiscoveRx beta-arrestin cells, luminescence, 90 min | actives 0.58% (n = 410,000); in the data active = max activation above about 30%
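Agonist-mode cell screen: cells plated at 1500/well and incubated overnight at 37 °C, then exposed to library compounds for 90 min at 37 °C. Detection reagent was added for 30–60 min at room temperature, and luminescence was read.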
Integrin act MD: activates integrin-mediated alleviation for muscular dystrophy; alpha7betagal myoblasts, beta-gal FDG fluorescence, 48 h; Potency, µM (highest dose often 38.3 µM), most hits filed as activators; AID 624291; actives 0.064% (n = 350,000); note: nearly all actives have a fitted effect of over 60% in size
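alpha7betagal+/- myoblasts (passage 13, 250/well) treated 48 h at 37C with compounds at 1:260 dilution of DMSO stock. Lysed, then beta-galactosidase activity read as FDG fluorescence (ex 480/em 540) after 30 min, with pre-read for autofluorescence.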
A number is an active result. Unless noted, calls come from the whole dose curve; as a rule, active = well fitted curve in the direction sought with a large enough effect; inconclusive = small, poorly fitted or top-dose-only effect, or another doubt; inactive = no such curve, though single readings can be large; an effect the other way counts as inactive or inconclusive.

What do the screens show for `O=Nc1c(-c2c(O)[nH]c3cc(Br)ccc23)[nH]c2ccccc12`?
IL-1B inflam inh: -106; S2 tox: 11µM; ATXN2 expr inh: inconclusive; D3 antag: inactive; DRD3 agonist: inactive

How did Cc1onc(-c2c(Cl)cccc2Cl)c1/C(N)=N/OC(=O)C(C)(C)C do in these assays?
IL-1B inflam inh: inactive; S2 tox: inactive; ATXN2 expr inh: inactive; D3 antag: inactive; DRD3 agonist: 36.1; Integrin act MD: inactive

What do the screens show for `CCc1cccc2c(-c3csc(=NC)n3C)c[nH]c12`?
IL-1B inflam inh: -73; S2 tox: inactive; ATXN2 expr inh: inactive; D3 antag: inactive; DRD3 agonist: inactive; Integrin act MD: inactive

What do the screens show for `Cc1ccc2nc(-c3c[nH]c4ccccc34)c(Nc3ccc(F)cc3)n2c1`?
S2 tox: inconclusive; ATXN2 expr inh: inconclusive; DRD3 agonist: inactive

What do the screens show for `Cc1ccc(-c2ccc(/C=N/NC(=S)Nc3ccccc3)o2)cc1[N+](=O)[O-]`?
IL-1B inflam inh: inactive; S2 tox: inconclusive; ATXN2 expr inh: inactive; D3 antag: inconclusive; DRD3 agonist: inactive; Integrin act MD: inactive

Results for c1cnc2c(SCc3ccc(-c4nnco4)cc3)cccc2c1 ?
IL-1B inflam inh: -67; S2 tox: inactive; ATXN2 expr inh: inactive; D3 antag: inactive; DRD3 agonist: inactive; Integrin act MD: inactive

What do the screens show for `CNC(=O)CSc1nnc(-c2ccc3c(c2)OCO3)n1C`?
IL-1B inflam inh: inactive; S2 tox: inactive; D3 antag: inactive; DRD3 agonist: inactive; Integrin act MD: inconclusive

What do the screens show for `S=c1[nH]nc(Cc2sc(-c3ccccc3)nc2-c2ccccc2)o1`?
IL-1B inflam inh: inactive; S2 tox: inactive; ATXN2 expr inh: inactive; D3 antag: -67.0; DRD3 agonist: inactive; Integrin act MD: inactive

What do the screens show for `COCCCn1c(SCc2ccccc2F)nc2c(sc3ccccc32)c1=O`?
S2 tox: inactive; ATXN2 expr inh: inactive; DRD3 agonist: inactive

How did CC(C)CC(=O)NC(NC(=S)Nc1ccccc1)C(Cl)(Cl)Cl (stereo not drawn) do in these assays?
IL-1B inflam inh: -77.1; S2 tox: inactive; ATXN2 expr inh: inactive; D3 antag: inactive; DRD3 agonist: inactive; Integrin act MD: inactive

How did CCN(CC)S(=O)(=O)c1cccc(NC(=O)CSc2nc3ccccc3[nH]2)c1 do in these assays?
IL-1B inflam inh: -57.3; S2 tox: inactive; ATXN2 expr inh: inconclusive; D3 antag: inactive; DRD3 agonist: inactive; Integrin act MD: inactive

How did O=C(CCCN1C(=O)/C(=C/c2ccccc2Cl)SC1=S)NNC(=O)c1cccnc1 do in these assays?
IL-1B inflam inh: inactive; S2 tox: inactive; ATXN2 expr inh: inconclusive; D3 antag: inactive; DRD3 agonist: inactive; Integrin act MD: inactive

Results for C=CCOC(=O)C1=C(C)NC(SCC)=C(C#N)C1c1ccc(Cl)cc1 (stereo not drawn) ?
IL-1B inflam inh: inactive; S2 tox: inconclusive; ATXN2 expr inh: 15.8µM; D3 antag: inactive; DRD3 agonist: inactive; Integrin act MD: inactive

What do the screens show for `Nc1c(C(=O)NCc2ccccc2)c2nc3ccccc3nc2n1CCCN1CCOCC1`?
IL-1B inflam inh: inactive; D3 antag: inactive; DRD3 agonist: inactive; Integrin act MD: inactive

Results for CCCCCNc1nc2sc3c(c2c(=O)n1-c1cccc(Cl)c1)CCN(C)C3 ?
IL-1B inflam inh: -57; S2 tox: inactive; ATXN2 expr inh: inactive; D3 antag: inactive; DRD3 agonist: inactive; Integrin act MD: inactive

How did Cc1cc(=O)n(-c2ccccc2)n1C do in these assays?
IL-1B inflam inh: -66.1; S2 tox: inactive; ATXN2 expr inh: inactive; D3 antag: inactive; DRD3 agonist: inactive

Results for CC(C)(C)S(=O)N1Cc2cc(C(=O)NCc3ccc(Oc4ccccc4)cc3)nc(-c3cccc(-c4cc5ccccc5o4)c3)c2[C@H]1CCO (stereo partly drawn) ?
IL-1B inflam inh: -51.9; ATXN2 expr inh: inconclusive; D3 antag: inactive; DRD3 agonist: inactive

What do the screens show for `CC(OC(=O)c1ccc2c(=O)n3c(nc2c1)CCC3)C(=O)Nc1ccc(C(N)=O)cc1` (stereo not drawn)?
IL-1B inflam inh: inactive; S2 tox: inactive; ATXN2 expr inh: inactive; D3 antag: inactive; DRD3 agonist: inactive; Integrin act MD: inactive

Results for CCOc1ccc(-n2cc(C(=O)NC(C)C)c3cc(OC)c(OC)cc3c2=O)cc1 ?
IL-1B inflam inh: inactive; S2 tox: inconclusive; ATXN2 expr inh: inactive; D3 antag: inactive; DRD3 agonist: inactive; Integrin act MD: inactive

Results for CN(C)c1ccc(C(C(=O)NCC2CCCO2)N(C(=O)c2snc(C(N)=O)c2N)c2ccc3c(c2)OCO3)cc1 (stereo not drawn) ?
IL-1B inflam inh: -66; S2 tox: inactive; ATXN2 expr inh: inactive; D3 antag: inactive; DRD3 agonist: inactive; Integrin act MD: inactive

What do the screens show for `COc1ccc(NC(=O)Nc2ccc(O)c3ccccc23)cc1`?
IL-1B inflam inh: inactive; S2 tox: inconclusive; ATXN2 expr inh: inconclusive; D3 antag: inactive; DRD3 agonist: 32.6; Integrin act MD: inactive

Results for S=c1nn[nH]c2ccccc12 ?
IL-1B inflam inh: inactive; S2 tox: inactive; ATXN2 expr inh: inactive; D3 antag: inactive; DRD3 agonist: 85; Integrin act MD: inactive

How did CC(=O)c1ccc(-n2nncc2C(C)(C)C)cc1 do in these assays?
IL-1B inflam inh: inactive; S2 tox: inactive; ATXN2 expr inh: inactive; D3 antag: inactive; DRD3 agonist: inactive; Integrin act MD: inactive

How did O=C(Nc1nnc(-c2cccnc2)o1)c1cccc(Cl)c1 do in these assays?
IL-1B inflam inh: inactive; S2 tox: inconclusive; ATXN2 expr inh: inactive; D3 antag: inactive; DRD3 agonist: inactive; Integrin act MD: inactive

What do the screens show for `Cc1ccc2nc3c(cc2c1)c(C)nn3-c1ccccc1`?
IL-1B inflam inh: inactive; ATXN2 expr inh: inactive; D3 antag: inactive; DRD3 agonist: inactive; Integrin act MD: inactive

Results for CCN1CCN(C(=O)N[C@H](C(=O)N[C@@H]2C(=O)N3[C@@H]2SC(C)(C)[C@@H]3C(=O)O)c2ccccc2)C(=O)C1=O ?
S2 tox: inactive

How did O=C(NC(=S)Nc1ccccc1O)c1ccc(Cl)cc1Cl do in these assays?
IL-1B inflam inh: -78.4; S2 tox: inactive; ATXN2 expr inh: inactive; D3 antag: inactive; DRD3 agonist: inactive; Integrin act MD: inconclusive
